# PriA SSB inh: inhibitors of Klebsiella pneumoniae PriA binding to SSB C-terminal tail, primary screen, biochemical, AlphaScreen | PriA–SSB C-terminal tail interaction (Klebsiella pneumoniae) | AlphaScreen SSBct-PriA binding, biotinylated peptide | inhibition, % at 33 µM | 0.6% of 430,000 active; in the data active = inhibition mostly above about 37%, no sharp cut-off; inactive = mostly below about 20%;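 note: plate controls were negative control peptide for no effect and reference peptide for full effect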
# BoNT A protease: BoNT/A light chain protease inhibitors, primary screen, biochemical, flow cytometry, MLPCN library; AID 588499, 2011; Botulinum neurotoxin type A light chain protease (Clostridium botulinum A str. ATCC 3502); inhibition, % at 10 µM; multiplex microsphere protease substrate cleavage; 0.17% of 360,000 active; note: plate controls were buffer without enzyme for full effect and enzyme alone for no effect
# BoNT-F LC inh: BoNT/F light chain protease inhibitors, primary screen, biochemical, flow cytometry, MLPCN library. Multiplex microsphere protease cleavage assay. 0.22% of 360,000 active. inhibition, % at 10 µM. AID 588497, 2011; in the data active = inhibition above about 35%, passing the limit was not always enough; inconclusive = no clear call, values can overlap the other calls; note: plate controls were buffer without enzyme for full effect and enzyme alone for no effect
# Autofluor counter: flagged as autofluorescent in microsphere protease counterscreen | compound autofluorescence counterscreen, microsphere flow cytometry; active compounds read high | fluorescence intensity (concentration not given with the values) | 3.1% of 360,000 active | AID 624483; in the data active = fluorescence intensity above about 16000; inconclusive = no clear call, values can overlap the other calls
# Anthrax LF prot: Bacillus anthracis LF protease inhibitors, primary screen, biochemical, multiplex microsphere, MLPCN library; Lethal factor (Bacillus anthracis), P15917; multiplex microsphere protease cleavage assay; inhibition, % at 10 µM; 0.12% of 360,000 active; note: plate controls were buffer without enzyme for full effect and enzyme alone for no effect
# Active calls of the source: *; i = inactive; u = inconclusive; x = no result given. The list is not random: actives were taken first. Their share in the collection is about 3.1%. Cut-off read from the data, not from the text of the source, unless noted: active = inhibition above about 30%; inconclusive = no clear call, values can overlap the other calls; inactive = below that.
SMILES,PriA SSB inh,BoNT A protease,BoNT-F LC inh,Autofluor counter,Anthrax LF prot
O=C(Cn1nc(C(F)(F)F)c2c1CCCC2)N1CCOCC1,-4,-1,0,4776,0
c1ccc(Cn2c(COc3ccc4ccccc4c3)nc3ccccc32)cc1,-16,x,x,x,x
CCCCn1c(SCC(=O)N2CCCCC2)nc2cc(S(N)(=O)=O)ccc21,-1,0,-1,19717*,-1
CCC1Oc2ccc(C)cc2N(CC(=O)NCCCN2CCCCC2CC)C1=O (stereo unspecified),-11,-4,-6,24712*,-4
Cc1ccc(NC(=O)CCC(=O)OCC(F)(F)C(F)F)cc1,-2,u,2,21194*,-2
Cc1ccc(OCCCCn2ccnc2)c(Cl)c1,-11,7,8,19999*,-15
Cc1nc(-c2ccccc2)cs1,-10,3,4,21622*,-1
CNC(=O)Cc1cc(=O)[nH]c(=S)[nH]1,12,x,x,x,x
CCOC(=O)c1ccc(NC(=O)CC2CCCCN2S(=O)(=O)c2ccccc2)cc1 (stereo unspecified),23,x,x,x,x
O=C(NN=Cc1ccccc1)c1sccc1-n1cccc1,3,x,x,x,x
O=c1oc2ccccc2cc1-c1nc(-c2cccs2)cs1,-49,58*,32,8352,41*
CC(C)c1nc2oc3c(NCC4CCCO4)ncnc3c2c2c1COC(C)(C)C2 (stereo unspecified),-5,1,-1,22704*,-4
O=S(=O)(/C=C/c1ccccc1)Oc1ccccc1,-3,-3,-4,21677*,0
O=C1CNC(=O)N1CC(=O)N1CCCc2ccccc21,-4,u,2,20063*,3
CC1=Nc2cc(Cl)ccc2Oc2ccccc21,-18,-1,3,4419,-2
Cc1nc(SCc2cccc(F)c2)[nH]c(=O)c1C#N,0,u,4,22061*,-3
Cn1cc(NC(=O)NCCC2=CCCCC2)c2ccccc21,35,x,x,x,x
COc1cc(C(C(=O)NC2CCCCC2)N(C(=O)Cc2c[nH]c3ccccc23)c2ccccc2C)cc(OC)c1OC (stereo unspecified),11,0,-4,2433,-2
COc1ccc(OCC(=O)N=Nc2c(O)[nH]c3c(Br)cc(Br)cc23)cc1,34,x,x,x,x
CCCN1CCCc2cc(CCNS(=O)(=O)c3cc(CC)ccc3OC)ccc21,66*,x,x,x,x
COc1ccc(C(=O)c2sc3nc(C)cc(-c4cccs4)c3c2N)cc1OC,-85,71*,47*,7178,49*
Cc1ccc(Nc2nnc(SCC(=O)Nc3ccc(S(=O)(=O)N4CCOCC4)cc3)s2)cc1,-4,-1,-3,22187*,-3
O=C(NCC1CCCO1)C1CC(c2ccccc2Cl)=NO1 (stereo unspecified),-6,1,1,21967*,1
CCOC(=O)C1=C(C)OC(N)=C(C#N)C1c1ccoc1 (stereo unspecified),5,-2,-4,16971*,-2
COc1ccc(CCNC(=S)NC(=O)c2cccc(Cl)c2)cc1OC,4,1,7,3811,u
SMILES,PriA SSB inh,BoNT A protease,BoNT-F LC inh,Autofluor counter,Anthrax LF prot
CC(O)(CNS(=O)(=O)c1ccc2c(c1)OCCO2)C1CC1 (stereo unspecified),0,x,x,x,x
CC1CC(C)(C)N2C(=O)C3(Nc4ccccc4S3)c3cccc1c32 (stereo unspecified),28,u,-2,22846*,-3
COc1ccc(-c2csc(NC(=O)CCS(=O)(=O)c3ccccc3)n2)cc1C,-10,x,x,x,x
COc1nn(CC(=O)N2N=C(C)CC2(O)C(F)(F)F)cc1[N+](=O)[O-] (stereo unspecified),-13,-2,-4,24478*,-3
CCOc1cc(C(=O)Nc2cc(C)c3c(=O)oc4ccccc4c3n2)cc(OCC)c1OCC,-9,x,x,x,x
Cc1csc(-c2csc(NCc3ccccc3)n2)c1,-3,x,x,x,x
COc1cc(/C=N/n2nnnc2N)ccc1O,x,-3,-9,23466*,-5
CCCc1cc(=O)[nH]c(Nc2ccc(N3CCCCC3)cc2)n1,16,2,-14,20834*,-9
COc1ccc(/C=N/NC(=O)c2cc(C34CC5CC(CC(C5)C3)C4)[nH]n2)cc1OC,x,3,40*,2286,1
Cc1oc2ccccc2c1-c1cn2c(n1)SCC2,1,u,-5,23992*,-5
COC(=O)c1c(C(=O)OC)c(-c2ccc(Cl)c(Cl)c2)n2c1CCC2,26,0,1,10365,-6
Oc1ccc(N=Cc2ccc(-c3cccs3)s2)cc1,33,1,-2,16163*,-1
O=C(c1ccc(Cn2cc([N+](=O)[O-])cn2)o1)N1N=C(C(F)F)CC1(O)C(F)F (stereo unspecified),-4,4,4,22404*,0
CCn1c(=NC(=O)c2ccccc2S(=O)(=O)CC)sc2cc3c(cc21)OCCO3,-4,x,x,x,x
CCOC(=O)CNc1nc(C(C)(C)C)nc2c1nnn2Cc1ccccc1Cl,-8,-1,-2,23473*,-2
Cc1cccc(NC(=O)Cn2cnc(-c3ccccc3)cc2=O)n1,1,x,x,x,x
COC(=O)c1nn(-c2ccccc2)c(=O)cc1Oc1ccccc1,-16,0,1,22483*,-2
Cc1cccc(-n2nc3c(c2NC(=O)c2ccc(S(=O)(=O)N4CCOCC4)cc2)CSC3)c1C,-9,u,0,23238*,1
Cc1cc(-c2nnc(NC(=O)Cc3ccc(S(C)(=O)=O)cc3)o2)n(C)n1,43*,x,x,x,x
COc1ccccc1Oc1ccc2c(c1)C(=O)N(c1ccc(O)cc1)C2=O,-4,0,-4,2846,3
COc1ccc(-c2noc(CCC(=O)NCc3cccnc3)n2)cc1,-12,-1,-4,23172*,1
Cc1cc(C(=O)N2CCC(CSc3nccn3C)CC2)c(C)o1,-10,x,x,x,x
C=CCOc1ccccc1/C=c1\sc2nc(=O)c(C)nn2c1=O,x,1,4,23330*,3
O=C(O)Cc1cc(=O)oc2cc(O)ccc12,-11,x,x,x,x
Cc1ccc(S(=O)(=O)Nc2cc(Cl)c(O)c3ncccc23)cc1,45*,4,4,5378,0
SMILES,PriA SSB inh,BoNT A protease,BoNT-F LC inh,Autofluor counter,Anthrax LF prot
Cc1cc(C(=O)CSc2nc3ccccc3c(=O)[nH]2)c(C)n1CC1CCCO1 (stereo unspecified),-2,0,-4,4355,-4
O=C(CSc1nccn(-c2cccc(F)c2)c1=O)Nc1ccc(Cl)cc1F,-3,-5,-13,3544,-5
NC(=Nc1nc2ccccc2o1)NC(=O)/C=C/c1ccccc1,-10,x,x,x,x
Cc1cc2n(n1)C(c1ccsc1)Nc1ccccc1-2 (stereo unspecified),-79,0,-3,9068,-7
CCOc1nc(-c2ccccc2)ccc1-c1noc(-c2cccs2)n1,-16,3,8,20998*,0
Nc1ccc2c(c1)oc1ccccc12,4,1,1,22331*,0
COC(=O)c1scc(C)c1N/N=C(\C)c1cc(F)c(Cl)cc1F,x,0,-2,16330*,-2
O=C(CNC(=O)c1c(F)cccc1Cl)N/N=C\c1c[nH]c2ccccc12,-16,x,x,x,x

# Screens as filed in PubChem BioAssay.
